From PubChem BioAssay
Most compounds without a hit are left out; they make up all but 19% or so of the library.
TDP1 cell CPT: DT40-hTDP1 cell growth loss with CPT; chicken DT40 Tdp1-/-;hTDP1 cells + 20 nM CPT, ATP luminescence, 48 h; Potency, µM (doses to about 46.2 µM), most hits filed as inhibitors; actives 12% (n = 420,000); note: nearly all actives have a fitted effect of over 55% in size
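Chicken DT40 Tdp1-/- cells stably complemented with human TDP1 were seeded at 400 cells/well in medium containing 20 nM camptothecin, exposed to pin-transferred compounds, and grown at 37 °C for at least 48 hr. Viability was read as ATP luminescence.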
HT1080-NT tox: kills 2HG-producing HT-1080-NT fibrosarcoma cells. actives 1.6% (n = 360,000). HT-1080-NT fibrosarcoma viability, CellTiter-Glo ATP luminescence, 48 h. Potency, µM (doses to about 46.1 µM), most hits filed as cytotoxic;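 note: NT is the 2HG producing partner of a matched IDH1 knockdown line; nearly all actives have a fitted effect of over 55% in size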
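HT-1080-NT; 750 cells/well; 5% FBS RPMI; 48 h compound, 37 degrees C; CellTiter-Glo luminescence; curve fitting and curve-class assignment.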
DT40 TDP1 no CPT: qHTS for Inhibitors of human tyrosyl-DNA phosphodiesterase 1 (TDP1): qHTS in cells in absence of CPT | DT40 Tdp1-/- hTDP1 cells, no CPT, ATP luminescence, 48 h | Potency, µM (series often up to 46.2 µM), actives largely listed as inhibitors | actives 15% (n = 420,000); note: nearly all actives have a fitted effect of over 55% in size
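Readout: luminescence from CellTiter-Glo after 30 min in the dark at RT. Cells: DT40 Tdp1-/- with stable hTDP1, 400/well. Exposure: compounds alone, ≥48 hr, 37 °C.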
HT1080 IDH1KD tx: HT-1080 IDH1 knockdown cell toxicity (counter line); HT-1080 IDH1 knockdown viability, ATP luminescence, 48 h; Potency, µM (series often up to 46.1 µM), hits mostly cytotoxic; AID 686971; actives 2% (n = 360,000)
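Luminescent ATP read-out (CellTiter-Glo, 10 min at room temperature) after 48 h compound exposure at 37 °C gave viability of IDH1-knockdown HT-1080 cells. Activity was normalised to DMSO and cell-free wells, then fitted as concentration-response curves.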
IL1B secr inh: blocks inflammasome-driven IL-1 beta release. THP-1 LPS/ATP IL-1B secretion, AlphaLISA, 16 h; active compounds read low. activity change, % at 57.5 µM. actives 4.7% (n = 360,000); in the data active = activity change below about -50%; inconclusive = mostly about -30% to -49%
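Secreted IL-1B measured by AlphaLISA bead assay after 16 h compound exposure of THP-1 cells; compounds (final up to 57.5 uM) added 1 h before LPS (250 ng/mL) and ATP (1.25 mM) stimulation; lower signal means less secretion.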
Each line names hits and unclear results; the compound was inactive in the other large screens. Unless noted, calls come from the whole dose curve; as a rule, active = well fitted curve in the direction sought with a large enough effect; inconclusive = small, poorly fitted or top-dose-only effect, or another doubt; inactive = no such curve, though single readings can be large; an effect the other way counts as inactive or inconclusive.

CC(CCc1ccccc1)NC(=O)C1CCN(C(=O)c2sccc2-n2cccc2)CC1 (configuration not stated)	TDP1 cell CPT inconclusive, DT40 TDP1 no CPT 20.6µM
CC(C)(C)c1ccc(C(=O)Nc2ccc(C(=O)N3CCCC3)cc2)cc1	TDP1 cell CPT 21µM, DT40 TDP1 no CPT 23µM
CCCNC(=O)C1(C)CCCN(C(=O)C2(c3ccc(Cl)cc3)CCCC2)C1 (configuration not stated)	TDP1 cell CPT inconclusive, DT40 TDP1 no CPT 20.6µM
CCOC(=O)c1c(NC(=O)c2ccco2)sc2c1CCCC2	TDP1 cell CPT inconclusive, DT40 TDP1 no CPT inconclusive
CCOC(=O)C1CCN(C(=O)c2ccc3c(c2)NC(=O)/C(=C\c2cccc(C)c2)S3)CC1	TDP1 cell CPT inconclusive, DT40 TDP1 no CPT 18.4µM
CC(C)(Oc1ccc(Cl)cc1)C(=O)NCc1n[nH]c(=O)c2ccccc12	TDP1 cell CPT 20.6µM, DT40 TDP1 no CPT inconclusive
COc1ccc(S(=O)(=O)N2CCN(C(=O)c3ccc(NC(C)=O)cc3)CC2)cc1	none
CC(O)c1nc2cc([N+](=O)[O-])ccc2n1Cc1ccccc1 (configuration not stated)	TDP1 cell CPT inconclusive, DT40 TDP1 no CPT inconclusive
CC1CC(C)CN(C(=O)COC(=O)COc2ccccc2C#N)C1 (configuration not stated)	none
CNS(=O)(=O)c1cccc(C(=O)OCC(=O)N2CCCC2)c1	HT1080 IDH1KD tx inconclusive
CC(=O)Nc1cccc(-c2ccnc3c2CC(C)(C(=O)Nc2ccc(F)c(Cl)c2)O3)c1 (configuration not stated)	TDP1 cell CPT inconclusive, HT1080-NT tox inconclusive, DT40 TDP1 no CPT inconclusive, HT1080 IDH1KD tx inconclusive
CCOc1ccccc1C(C(=O)NC1CCCC1)N(C(=O)c1csnn1)C1CC1 (configuration not stated)	DT40 TDP1 no CPT inconclusive
CSc1ncc(CN2CCCC(C(=O)Nc3ccc(-c4ccco4)cc3)C2)cn1 (configuration not stated)	TDP1 cell CPT inconclusive, DT40 TDP1 no CPT inconclusive
CCOc1cccc2sc(NC(=O)CCS(=O)(=O)c3ccccc3)nc12	TDP1 cell CPT 8.2µM, DT40 TDP1 no CPT 8.2µM, HT1080 IDH1KD tx inconclusive
O=C(COc1cccnc1[N+](=O)[O-])N1CCC(Cc2ccccc2)CC1	TDP1 cell CPT inconclusive, DT40 TDP1 no CPT inconclusive, IL1B secr inh -68
COc1ccc(-n2c(C)c([N+](=O)[O-])c3ccc(O)c(CN(C)C)c32)cc1	TDP1 cell CPT inconclusive, DT40 TDP1 no CPT 2.6µM, IL1B secr inh -59
COc1ccccc1OCC(=O)NCc1n[nH]c(=O)c2ccccc12	TDP1 cell CPT inconclusive, DT40 TDP1 no CPT inconclusive
Cc1ccccc1C(=O)NC1CCN(CC(=O)Nc2ccccc2)CC1	none
CCc1ccc2c(c1)C(c1ccc([N+](=O)[O-])cc1)=NNC(c1ccc(Br)cc1)=N2	TDP1 cell CPT 13µM, DT40 TDP1 no CPT inconclusive
C(=C\c1ccccc1)/CN1CCN(C(c2ccccc2)c2nnnn2-c2ccc3c(c2)OCCO3)CC1 (configuration not stated)	TDP1 cell CPT inconclusive, HT1080-NT tox inconclusive, DT40 TDP1 no CPT inconclusive, HT1080 IDH1KD tx inconclusive
NS(=O)(=O)c1ccc(CCNCc2ccccc2OCc2ccc(F)cc2)cc1	TDP1 cell CPT inconclusive, HT1080-NT tox inconclusive, DT40 TDP1 no CPT 20.6µM, HT1080 IDH1KD tx inconclusive, IL1B secr inh -89.6
CN1/C(=C\C(=O)COC(=O)c2ccc([N+](=O)[O-])o2)C(C)(C)c2ccccc21	none
Cc1oc(-c2cccc3ccccc23)nc1CN1CCC[C@H]1CO	none
Cc1ccc(NC(=O)c2ccc(NC(=O)c3ccccc3)cc2)cc1C	TDP1 cell CPT 13µM, HT1080-NT tox inconclusive, DT40 TDP1 no CPT inconclusive, HT1080 IDH1KD tx inconclusive
Cc1ccc(C(C)(C)C)cc1S(=O)(=O)N1CC(=O)Nc2ccccc21	HT1080-NT tox inconclusive, DT40 TDP1 no CPT inconclusive, IL1B secr inh -100
CCOc1cc(C(=O)Nc2ccc(N3CCOCC3)cc2)cc(Br)c1OC	TDP1 cell CPT inconclusive, HT1080-NT tox inconclusive, DT40 TDP1 no CPT 26µM, HT1080 IDH1KD tx inconclusive
CCc1ccc(N(CC(=O)NCC2CCCO2)C(=O)CCC(=O)Nc2nccs2)cc1 (configuration not stated)	none
CCOC(=O)c1ccc(P(=O)(c2ccccc2)c2ccccc2)cc1	TDP1 cell CPT inconclusive, DT40 TDP1 no CPT 23.1µM
CCOC(=O)C1CCN(C(=O)c2ccc3c(c2)NC(=O)/C(=C/c2ccccc2)S3)CC1	TDP1 cell CPT inconclusive, DT40 TDP1 no CPT inconclusive
Cc1ccccc1-c1noc(CSc2nnc(Cc3ccccc3)n2-c2ccc(F)cc2)n1	TDP1 cell CPT inconclusive, DT40 TDP1 no CPT 9.2µM (no result: HT1080-NT tox, HT1080 IDH1KD tx, IL1B secr inh)
Cc1ccc(NC(=S)Nc2ccccn2)cc1C	TDP1 cell CPT 23µM, DT40 TDP1 no CPT 16µM
CCOc1ccc(CNC(=O)Cn2nc(C)c3nn(-c4ccc(Cl)cc4)c(C)c3c2=O)cc1OC	TDP1 cell CPT inconclusive, DT40 TDP1 no CPT 18µM (no result: HT1080-NT tox, HT1080 IDH1KD tx, IL1B secr inh)
COc1ccc(NC(=O)c2nc(C)c(C3(C)CC(c4cccnc4)=NO3)s2)cc1 (configuration not stated)	TDP1 cell CPT 5.8µM, HT1080-NT tox inconclusive, DT40 TDP1 no CPT 3.7µM, HT1080 IDH1KD tx 6.5µM
CCN(CC)C(=O)c1ccc2c(c1)nnn2C	none
Cc1ccc(S(=O)(=O)N2CCC(C(=O)N3CCN(Cc4ccccc4)CC3)CC2)cc1	TDP1 cell CPT 21µM, DT40 TDP1 no CPT inconclusive
Cc1nc2ccccc2n1CC(=O)NC1CCCCCC1	TDP1 cell CPT 11.6µM, HT1080-NT tox inconclusive, DT40 TDP1 no CPT 13µM, HT1080 IDH1KD tx inconclusive
C=CCOn1c(=O)c(-c2ccc(OCC)cc2)[n+]([O-])c2ccccc21	HT1080-NT tox inconclusive, HT1080 IDH1KD tx inconclusive
CC(=O)NCCNc1nc(-c2cccnc2)nc2ccccc12	none (no result: HT1080-NT tox, HT1080 IDH1KD tx, IL1B secr inh)
CO[C@H]1[C@H](NC(=O)c2ccco2)c2ccccc2C12CCN(Cc1ccc3cccc(F)c3n1)CC2	DT40 TDP1 no CPT inconclusive (no result: HT1080-NT tox, HT1080 IDH1KD tx, IL1B secr inh)
Cc1cc(NC(=O)CSc2nc(-c3ccccc3C)nc3c2c(=O)n(C)c(=O)n3C)no1	none (no result: HT1080-NT tox, HT1080 IDH1KD tx, IL1B secr inh)
CC(C)(C)NCC(O)c1ccc(O)c(CO)n1 (configuration not stated)	none (no result: HT1080-NT tox, HT1080 IDH1KD tx, IL1B secr inh)
NS(=O)(=O)c1ccc(NCc2ccccc2OCc2ccc(F)cc2)cc1	TDP1 cell CPT inconclusive, DT40 TDP1 no CPT 18.4µM
Cc1noc(C)c1-c1nc(NC2CC2)c2ccccc2n1	DT40 TDP1 no CPT inconclusive (no result: HT1080-NT tox, HT1080 IDH1KD tx, IL1B secr inh)
Cc1cc(C)cc(OCCn2c(C3CC(=O)N(c4ccccc4Cl)C3)nc3ccccc32)c1 (configuration not stated)	TDP1 cell CPT inconclusive, DT40 TDP1 no CPT 20.6µM (no result: HT1080-NT tox, HT1080 IDH1KD tx, IL1B secr inh)
Cn1ccnc1SCC(=O)Nc1cccc(C(F)(F)F)c1	none
COc1ccc(C(c2nnnn2C(C)(C)C)N2CCN(C/C=C/c3ccccc3)CC2)cc1 (configuration not stated)	TDP1 cell CPT inconclusive, DT40 TDP1 no CPT inconclusive
